Test systems include DU-145 prostate; K-562 leukemia; MALME-3M melanoma; MDA-MB-231 breast; RXF 393 renal; SF-268 CNS; SF-295 CNS; SF-539 CNS; UACC-257 melanoma; M14 melanoma; HCT-15 colon; HT29 colon; SNB-75 CNS; SNB-19 CNS; U251 CNS; PC-3 prostate; SK-MEL-5 melanoma; UACC-62 melanoma; LOX IMVI melanoma; SK-MEL-28 melanoma.
Test in all cases: NCI-60 one-dose screen, 48 h (100 = growth as untreated, 0 = no growth, -100 = all killed)
Details in all cases: 10 µM unless noted

The structures appear in SMILES notation. This is part of a sample that, as a whole, favours compounds with a hit. Of some 83,000 tested, about 20% had one in any assay.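 Cell lines were cultured in 96-well plates, exposed to a single compound concentration, and assessed for percent growth 48 hours later.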 A number with no mark means an inactive call. Activity calls are given as the source filed them. The calls were made as follows: active = growth percent below 10; inactive = the rest.

For `Cn1ccnc1C(=O)/C=C/c1ccc(C(=O)Nc2ccc(Cl)cc2)cc1`, the growth with DU-145 prostate was 10.9%; in the assay with K-562 leukemia, 2.13% (active); in the assay on MALME-3M melanoma, 51.5%; in the assay with MDA-MB-231 breast, 1.85% (active); in the assay on RXF 393 renal, -57.1% (active); in the assay with SF-268 CNS it was 0.451% (active). Moreover, the growth in the assay with SF-295 CNS is 27.3%; with SF-539 CNS, -73.4% (active); with UACC-257 melanoma, 51.6%; with M14 melanoma it was 6.17% (active); in the assay with HCT-15 colon it was -13.2% (active); with HT29 colon, 2.78% (active). Further, the growth was -3.04% (active) in the assay on SNB-75 CNS; -3% (active) in the assay with SNB-19 CNS; -50.1% (active) in the assay on U251 CNS; -6.8% (active) with PC-3 prostate; 32.3% in the assay with SK-MEL-5 melanoma; 16.6% in the assay with UACC-62 melanoma. Further, the growth with LOX IMVI melanoma is -84.8% (active); with SK-MEL-28 melanoma, 62.4%.
In the case of `Nc1n[nH]c2cccc(C#Cc3cccc(NC(=O)c4cc(F)cc(C(F)(F)F)c4)c3)c12`, the growth in the assay on DU-145 prostate is 97.9%; with K-562 leukemia it was 9.27% (active); in the assay on MALME-3M melanoma it was 53%; in the assay on MDA-MB-231 breast it was 48.1%; in the assay on RXF 393 renal, 62.8%; in the assay with SF-268 CNS, 73.6%. For the same compound, the growth in the assay with SF-295 CNS is 81.3%; in the assay with SF-539 CNS, 44%; in the assay with UACC-257 melanoma, 88.5%; in the assay with M14 melanoma, 41.9%; with HCT-15 colon, 74.4%; in the assay on HT29 colon, 48.3%. For the same compound, the growth in the assay with SNB-75 CNS is 98.6%; in the assay on SNB-19 CNS it was 104%; in the assay with U251 CNS, 93.7%; in the assay with PC-3 prostate it was 64.1%; with SK-MEL-5 melanoma, 71.7%; in the assay with UACC-62 melanoma, 48.1%. Moreover, the growth in the assay on LOX IMVI melanoma was 37%; with SK-MEL-28 melanoma, 66.8%.
In the case of `CCCCCOC(=O)c1c(C)[nH]c(/C=C2\N=C(c3ccc[nH]3)C=C2OC)c1C`, the growth is 27.4% in the assay with DU-145 prostate; -6.07% (active) with K-562 leukemia; -61.3% (active) in the assay on MALME-3M melanoma; -48.5% (active) in the assay with MDA-MB-231 breast; -47.3% (active) with RXF 393 renal; 14.9% in the assay with SF-268 CNS. In addition, the growth in the assay on SF-295 CNS was -37.2% (active); with SF-539 CNS, -41.6% (active); with UACC-257 melanoma, -20.1% (active); in the assay on M14 melanoma, -70.4% (active); in the assay with HCT-15 colon it was -28.8% (active); in the assay with HT29 colon it was -28% (active). Further, the growth was -28.1% (active) with SNB-75 CNS; 21.2% in the assay with SNB-19 CNS; -24.1% (active) with U251 CNS; 12.3% in the assay with PC-3 prostate; -100% (active) in the assay on SK-MEL-5 melanoma; -70.9% (active) in the assay with UACC-62 melanoma. In addition, the results for the growth in the assay on LOX IMVI melanoma and in the assay with SK-MEL-28 melanoma were -99.7% (active) and -45.8% (active), respectively.
With `CCSC(SCC)c1ccc(Cl)cc1`, the growth in the assay on DU-145 prostate is 107%; in the assay on K-562 leukemia, 118%; in the assay on MALME-3M melanoma it was 102%; in the assay with MDA-MB-231 breast it was 107%; in the assay on RXF 393 renal it was 114%; in the assay with SF-268 CNS, 100%. Moreover, the growth in the assay on SF-295 CNS was 87.1%; in the assay on SF-539 CNS, 107%; with UACC-257 melanoma, 99.4%; with M14 melanoma it was 110%; in the assay with HCT-15 colon it was 108%; in the assay with HT29 colon, 97.4%. The growth in the assay with SNB-75 CNS is 107%; in the assay with SNB-19 CNS, 110%; in the assay on U251 CNS, 102%; in the assay with PC-3 prostate, 101%; with SK-MEL-5 melanoma, 110%; in the assay on UACC-62 melanoma it was 98.6%. For the same compound, the growth in the assay on LOX IMVI melanoma was 95.9%; in the assay on SK-MEL-28 melanoma, 115%.
With `CCOCCNC1=C(Cl)C(=O)c2ccccc2C1=O`, the growth in the assay on DU-145 prostate was 76.3%; in the assay with K-562 leukemia, 91.8%; in the assay with MALME-3M melanoma, 106%; in the assay with MDA-MB-231 breast, 116%; with RXF 393 renal it was 123%; in the assay with SF-268 CNS, 101%. The growth with SF-295 CNS was 95.1%; in the assay with SF-539 CNS, 121%; with UACC-257 melanoma, 98.2%; in the assay on M14 melanoma, 110%; in the assay with HCT-15 colon, 95%; in the assay with HT29 colon, 107%. Further, the growth was 57.9% with SNB-75 CNS; 111% in the assay with SNB-19 CNS; 100% in the assay on U251 CNS; 92.6% in the assay with PC-3 prostate; 67.2% in the assay on SK-MEL-5 melanoma; 101% in the assay with UACC-62 melanoma. Also, the growth in the assay on LOX IMVI melanoma is 70.6%; in the assay with SK-MEL-28 melanoma it was 117%.
As to `CC1CCN(CCOc2ccc(CNc3ccc4nc(CCC5CCCCC5)[nH]c4c3)cc2)CC1`, the growth is 50.9% in the assay on DU-145 prostate; -0.866% (active) with K-562 leukemia; -85.8% (active) in the assay on MALME-3M melanoma; 0.0918% (active) in the assay on MDA-MB-231 breast; 2.71% (active) with RXF 393 renal; 57.4% with SF-268 CNS. The growth is -45.9% (active) with SF-295 CNS; -67.9% (active) with SF-539 CNS; -72.3% (active) in the assay on UACC-257 melanoma; -63.1% (active) in the assay on M14 melanoma; -22.5% (active) in the assay with HCT-15 colon; 10% in the assay on HT29 colon. For the same compound, the growth was 59.7% in the assay on SNB-75 CNS; 62.3% in the assay with SNB-19 CNS; -11.2% (active) in the assay on U251 CNS; 40.3% in the assay on PC-3 prostate; -99% (active) in the assay with SK-MEL-5 melanoma; 56.8% in the assay with UACC-62 melanoma. Also, the growth in the assay on LOX IMVI melanoma was -85.7% (active); with SK-MEL-28 melanoma, -80.2% (active).
Consider `COc1ccc(C(=O)/C=C/c2c(C(F)(F)F)nc3ccccn23)cc1OC`, for which the growth was 4.16% (active) in the assay with DU-145 prostate; 11.4% in the assay with K-562 leukemia; 41.5% in the assay with MALME-3M melanoma; 26.2% with MDA-MB-231 breast; 14.8% in the assay with RXF 393 renal; 5.35% (active) with SF-268 CNS. Moreover, the growth is 0.39% (active) with SF-295 CNS; -13.3% (active) in the assay with SF-539 CNS; 30.5% in the assay with UACC-257 melanoma; 14.8% with M14 melanoma; -13.6% (active) with HCT-15 colon; 6.89% (active) in the assay with HT29 colon. Also, the growth in the assay with SNB-75 CNS is -19.9% (active); with SNB-19 CNS, 16.5%; with U251 CNS, 7.17% (active); with PC-3 prostate, 30.6%; in the assay on SK-MEL-5 melanoma, 4.43% (active); in the assay on UACC-62 melanoma, 5.04% (active). For the same compound, the growth in the assay with LOX IMVI melanoma was -53.1% (active); with SK-MEL-28 melanoma, 28.2%.
In the case of `O=C(Nc1ccc(OS(=O)(=O)c2ccc(F)cc2)cc1)C1CCCCCC1`, the growth in the assay on DU-145 prostate was 90.6%; with K-562 leukemia, 55.4%; with MALME-3M melanoma it was 99.6%; with MDA-MB-231 breast, 82.7%; in the assay with RXF 393 renal it was 105%; in the assay on SF-268 CNS, 88.2%. Further, the growth in the assay with SF-295 CNS was 98%; with SF-539 CNS, 89.7%; in the assay with UACC-257 melanoma it was 93.9%; with M14 melanoma, 85.9%; with HCT-15 colon, 54.7%; with HT29 colon, 31.6%. Moreover, the growth in the assay on SNB-75 CNS was 102%; in the assay on SNB-19 CNS it was 89.4%; in the assay on U251 CNS it was 72.9%; in the assay on PC-3 prostate, 88.3%; in the assay on SK-MEL-5 melanoma, 71.9%; in the assay on UACC-62 melanoma it was 85.5%. Further, the growth in the assay with LOX IMVI melanoma is 86.7%; in the assay with SK-MEL-28 melanoma it was 109%.

The record behind these values is PubChem BioAssay (NCI).
